Assay results reported in PubChem BioAssay.
Activity calls are given as the source filed them.

Key:
[1] = tested on: PRMT1 (protein arginine N-methyltransferase 1); assay: PRMT1 binders on small-molecule microarrays, primary screen, biochemical, small-molecule microarray, 635 nm fluorescence (AID 1088); conditions: small-molecule microarray binding, higher = more signal;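 note: binding of Prmt1 protein to compounds spotted on small-molecule microarray slides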
[2] = yeast growth modulation, basal conditions, primary screen, YJM789 clinical isolate, OD600, 24 h (AID 1089);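 note: growth of clinical yeast isolate S. cerevisiae YJM 789 seeded 1000 cells per well; test concentration not given here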; conditions: S. cerevisiae YJM789 growth, higher = more signal, called active from +8 up or from −8 down
[3] = fission yeast growth modulation, primary screen, strain 972, OD600, 24 h, no modulator (AID 1090);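 note: basal condition with compound alone and no growth modifier present; test concentration not given here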; conditions: S. pombe 972 growth, higher = more signal, called active from +8 up or from −8 down
[4] = S. cerevisiae growth modulation with rapamycin, primary screen, strain BY4716, OD600, 96 h (AID 1091); conditions: higher = more signal, called active from +8 up or from −8 down; note: test concentration not given here
[5] = molecular target: Torsin-1A-interacting protein 2 (Homo sapiens) (UniProt Q8NFQ8); assay: LULL1 binders on small-molecule microarray, primary screen, cell lysate, human LULL1 lysate, 635/667 nm fluorescence (AID 1092); conditions: hLULL1 lysate binding, 635 nm fluorescence, higher = more signal;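 note: probe is lysate of COS7 cells overexpressing human LULL1; score merges per-feature 667 nm fluorescence with signal-to-noise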
[6] = E. coli growth modulation, two-sided OD650, primary screen, E. coli filamentation project, strain DRC41, 24 h (AID 1093); conditions: OD650, 24 h, higher = more signal, called active from +8 up or from −8 down;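 note: MC1000 strain lacking acrAB efflux and sulA so SOS filamentation is blocked; test concentration not given here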
[7] = small-molecule microarray binders of probe aLefty2, primary screen, biochemical, biotinylated probe, 635/667 nm fluorescence (AID 1094); conditions: higher = more signal;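 note: score merges spot fluorescence near 667 nm with spot signal-to-noise ratio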
[8] = tested on: Noggin (protein binding on small-molecule microarray); assay: Noggin binders on small-molecule microarray, primary screen, biochemical, 635/667 nm fluorescence (AID 1095); conditions: 635 nm fluorescence, higher = more signal;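 note: score merges 667 nm feature fluorescence with signal to noise over triplicate slides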
[9] = molecular target: Neurogenic locus notch homolog protein 3 (Homo sapiens) (UniProt Q9UM47); assay: NOTCH3 binders on small-molecule microarray, primary screen, biochemical, 635/667 nm fluorescence (AID 1096); conditions: NOTCH3 binding, 635 nm fluorescence, higher = more signal
[10] = small-molecule microarray binders of probe aEGFR, primary screen, biochemical, biotinylated probe, 635/667 nm fluorescence (AID 1097); conditions: higher = more signal;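 note: probe is a biotinylated anti-EGFR antibody binding compounds printed on slides; score combines fluorescence near 667 nm and signal to noise of each spot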

Chain of Neurogenic locus notch homolog protein 3 (Homo sapiens) (Q9UM47 whole entry, looked up): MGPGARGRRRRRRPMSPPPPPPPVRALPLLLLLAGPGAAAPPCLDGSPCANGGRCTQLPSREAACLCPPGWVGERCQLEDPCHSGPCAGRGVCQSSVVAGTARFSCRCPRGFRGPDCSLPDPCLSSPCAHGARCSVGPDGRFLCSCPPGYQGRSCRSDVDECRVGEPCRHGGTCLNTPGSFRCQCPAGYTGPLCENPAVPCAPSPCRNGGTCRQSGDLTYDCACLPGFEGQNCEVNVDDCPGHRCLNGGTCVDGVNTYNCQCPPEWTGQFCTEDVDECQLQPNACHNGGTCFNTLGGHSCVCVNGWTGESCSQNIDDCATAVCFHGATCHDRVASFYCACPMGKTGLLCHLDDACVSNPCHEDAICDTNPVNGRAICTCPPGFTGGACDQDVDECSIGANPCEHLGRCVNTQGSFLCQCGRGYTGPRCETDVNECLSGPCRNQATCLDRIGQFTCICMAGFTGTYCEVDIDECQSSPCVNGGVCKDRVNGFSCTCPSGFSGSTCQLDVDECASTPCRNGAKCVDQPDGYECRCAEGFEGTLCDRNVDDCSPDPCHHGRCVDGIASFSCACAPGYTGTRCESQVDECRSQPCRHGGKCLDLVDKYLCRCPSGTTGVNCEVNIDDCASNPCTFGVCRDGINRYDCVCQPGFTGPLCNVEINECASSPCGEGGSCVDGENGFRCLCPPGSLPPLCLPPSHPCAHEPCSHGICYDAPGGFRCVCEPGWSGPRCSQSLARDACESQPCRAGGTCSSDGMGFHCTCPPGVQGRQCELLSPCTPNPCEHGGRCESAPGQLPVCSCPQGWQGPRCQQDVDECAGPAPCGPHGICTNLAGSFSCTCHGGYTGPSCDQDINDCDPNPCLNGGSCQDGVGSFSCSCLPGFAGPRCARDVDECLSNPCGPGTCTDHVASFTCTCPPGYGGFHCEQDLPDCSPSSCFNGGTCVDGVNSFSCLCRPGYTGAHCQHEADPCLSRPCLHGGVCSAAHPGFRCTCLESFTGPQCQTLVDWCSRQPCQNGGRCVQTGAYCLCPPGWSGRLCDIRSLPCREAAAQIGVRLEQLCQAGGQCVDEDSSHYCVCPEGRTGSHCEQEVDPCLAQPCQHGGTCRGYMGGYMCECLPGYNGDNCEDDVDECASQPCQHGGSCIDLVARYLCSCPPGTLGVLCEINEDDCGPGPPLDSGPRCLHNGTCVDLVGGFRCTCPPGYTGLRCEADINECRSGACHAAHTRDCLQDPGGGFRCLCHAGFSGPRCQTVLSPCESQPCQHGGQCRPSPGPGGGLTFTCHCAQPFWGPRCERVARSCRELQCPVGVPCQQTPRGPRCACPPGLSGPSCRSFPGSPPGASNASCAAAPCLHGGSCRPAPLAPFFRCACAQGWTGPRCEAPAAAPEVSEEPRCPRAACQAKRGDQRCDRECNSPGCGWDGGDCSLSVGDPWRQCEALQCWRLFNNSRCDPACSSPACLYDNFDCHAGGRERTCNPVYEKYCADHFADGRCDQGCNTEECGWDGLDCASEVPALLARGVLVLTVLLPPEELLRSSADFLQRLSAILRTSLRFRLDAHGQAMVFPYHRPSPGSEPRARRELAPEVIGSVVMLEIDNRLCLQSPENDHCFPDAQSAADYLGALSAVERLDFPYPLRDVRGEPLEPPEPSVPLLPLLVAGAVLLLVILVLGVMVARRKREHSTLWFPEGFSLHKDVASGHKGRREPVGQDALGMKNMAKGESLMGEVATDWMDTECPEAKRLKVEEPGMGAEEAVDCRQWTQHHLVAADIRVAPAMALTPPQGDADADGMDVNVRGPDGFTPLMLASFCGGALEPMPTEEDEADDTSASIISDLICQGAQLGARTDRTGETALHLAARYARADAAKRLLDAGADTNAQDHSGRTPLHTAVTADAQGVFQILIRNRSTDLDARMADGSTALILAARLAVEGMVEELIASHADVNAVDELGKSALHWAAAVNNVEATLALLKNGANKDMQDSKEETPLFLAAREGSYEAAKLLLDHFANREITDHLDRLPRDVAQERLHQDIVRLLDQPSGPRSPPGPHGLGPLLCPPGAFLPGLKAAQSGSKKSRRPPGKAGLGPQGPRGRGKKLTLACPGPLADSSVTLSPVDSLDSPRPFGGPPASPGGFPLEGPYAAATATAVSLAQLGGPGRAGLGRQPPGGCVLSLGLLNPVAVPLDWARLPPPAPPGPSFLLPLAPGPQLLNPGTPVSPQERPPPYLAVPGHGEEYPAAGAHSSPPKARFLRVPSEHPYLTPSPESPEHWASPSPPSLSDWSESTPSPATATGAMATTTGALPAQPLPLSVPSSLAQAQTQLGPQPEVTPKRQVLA
Chain of Torsin-1A-interacting protein 2 (Homo sapiens) (Q8NFQ8 whole entry, looked up): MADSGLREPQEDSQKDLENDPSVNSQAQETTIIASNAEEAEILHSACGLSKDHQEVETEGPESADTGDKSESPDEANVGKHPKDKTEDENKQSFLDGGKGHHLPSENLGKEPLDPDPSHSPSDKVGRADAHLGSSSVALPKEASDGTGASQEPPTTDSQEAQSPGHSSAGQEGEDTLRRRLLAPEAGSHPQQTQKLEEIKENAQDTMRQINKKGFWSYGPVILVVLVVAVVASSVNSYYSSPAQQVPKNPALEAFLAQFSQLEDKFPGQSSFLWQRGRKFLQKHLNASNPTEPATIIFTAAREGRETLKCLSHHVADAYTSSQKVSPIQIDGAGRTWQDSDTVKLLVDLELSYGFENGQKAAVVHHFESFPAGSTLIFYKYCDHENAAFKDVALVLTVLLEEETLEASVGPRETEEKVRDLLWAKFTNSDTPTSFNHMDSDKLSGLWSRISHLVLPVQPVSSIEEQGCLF

| SMILES | composite z-score [1] | z-score [2] | z-score [3] | z-score [4] | composite z-score [5] | z-score [6] | composite z-score [7] | composite z-score [8] | composite z-score [9] | composite z-score [10] |
| --- | --- | --- | --- | --- | --- | --- | --- | --- | --- | --- |
| Cc1cc(C)c(C(O)C2C=CC3C(=O)N(c4ccccc4)C(=O)C3N2Nc2ccc([N+](=O)[O-])cc2)c(C)c1 (stereo not given) | 1.54 | -0.695 (inactive) | 0.957 (inactive) | 2.16 (inactive) | 3.73 | 0.356 (inactive) | 0.216 | 0.525 | 1.02 | 0.0225 |
| C=CCNC(=O)[C@H]1[C@@H]2C(=O)O[C@@H](c3ccccc3)[C@@H](c3ccccc3)N2[C@@H](c2ccc(O)cc2)[C@]12C(=O)N(C(=O)OCCOC)c1ccc(C#CC3(O)CCCCCC3)cc12 | 1.55 | 0.729 (inactive) | -0.932 (inactive) | 0.943 (inactive) | 2.45 | 1.87 (inactive) | 0.0026 | 0.147 | 0.838 | 0.0638 |
| COCCOC(=O)N1C(=O)[C@@]2(c3cc(C#CCC(C(=O)OC)C(=O)OC)ccc31)[C@H](C(=O)N1CCCCCCC1)[C@H]1C(=O)O[C@H](c3ccccc3)[C@H](c3ccccc3)N1[C@@H]2c1ccc(O)cc1 | 1.49 | 0.405 (inactive) | -0.866 (inactive) | 1.15 (inactive) | 3.19 | 1.04 (inactive) | 1.06 | 1.37 | 1.07 | 0.456 |
| COc1ccc([Si](C)(C)[C@H]2[C@H](CCO)O[C@@]3(C(=O)N(Cc4cccc(N5CCOC5=O)c4)c4ccccc43)[C@@H]2C)cc1 | 1.39 | 2.81 (inactive) | -0.406 (inactive) | 34 (active) | 2.39 | 0.228 (inactive) | 0.514 | 0.459 | 1.14 | -0.0973 |
| N#Cc1ccc(NN2C(C(O)c3ccco3)C=CC3C(=O)N(c4ccccc4)C(=O)C32)cc1 (stereo not given) | 0.327 | 0.0011 (inactive) | 0.376 (inactive) | 1.7 (inactive) | 2.41 | -3.5 (inactive) | 0.0815 | -0.0593 | 0.591 | -0.0411 |
| C=CCN1C(=O)[C@@]2(O[C@@H](CCn3cc([C@H](O)c4ccccc4)nn3)[C@H]([Si](C)(C)c3ccc(OC)cc3)[C@H]2C)c2cc(NC(=O)c3ccc(OC)cc3)ccc21 | 0.948 | 1.05 (inactive) | 0.0445 (inactive) | 0.7 (inactive) | 1.72 | 0.859 (inactive) | -0.0615 | 0.551 | 0.422 | -0.0564 |
| CN1C(=O)C2C=CC(C(O)c3ccc(F)cc3)N(N3CCCCC3)C2C1=O (stereo not given) | 1.07 | 1.15 (inactive) | 1.27 (inactive) | 2.06 (inactive) | 2.78 | -1.17 (inactive) | 0.682 | -0.513 | 0.721 | 0.204 |
| CCCCCCCCCCC(O)C1C=CC2C(=O)NC(=O)C2N1Nc1ccccn1 (stereo not given) | -0.19 | -20 (active) | -16.2 (active) | -2.6 (inactive) | 1.78 | -15.5 (active) | -0.0654 | -0.894 | 0.243 | -0.14 |
